JMJD2A Tudor inh: inhibitors of human JMJD2A Tudor domain; O75164; AlphaScreen JMJD2A-Tudor / H3K4me3 peptide binding; Potency, µM (highest dose often 114 µM), for inactives: top-dose activity change, negative = inhibition, most hits filed as inhibitors; 390,000 compounds, 4.4% hits; note: potency is the fitted concentration of half-maximal effect; % is set by controls: 0 for no effect and ±100 for the full control effect; nearly all actives have a fitted effect of over 50% in size
BAZ2B inh: BAZ2B (human) inhibition; Q9UIF8; AlphaScreen BAZ2B-H3K14Ac peptide displacement; Potency, µM (highest dose often 114 µM), for the others: at the top dose activity change, negative = inhibition, usual class: inhibitors; 360,000 compounds, 4.4% hits; AID 504333; note: potency is the fitted concentration of half-maximal effect; % is set by controls: 0 for no effect and ±100 for the full control effect; nearly all actives have a fitted effect of over 60% in size
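BAZ2B 50 nM plus b-H3(5-23)K14Ac 50 nM, PBS pH 7.4/0.01% Tween-20, 30 min RT; compound added (max 110 uM), 30 min RT; streptavidin donor/Ni-chelate acceptor beads 10 ug/mL final, 20 min dark; AlphaScreen read.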
HP1b chromo inh: blocks HP1-beta chromodomain binding to methylated histone tails | 390,000 compounds, 0.56% hits | Potency, µM (titrated, usually from 114 µM), for the others: at the highest dose activity change, negative = inhibition, usual class: inhibitors | P83916 | AlphaScreen HP1-beta / biotin-H3K9me3 peptide binding; note: potency is the fitted concentration of half-maximal effect; nearly all actives have a fitted effect of over 70% in size
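AlphaScreen: HP1-beta (50 nM) preformed 30 min with biotin-H3(1-18)K9me3 peptide (50 nM) in PBS pH 7.4, 0.01% Tween-20. Compound added for 30 min at RT, then streptavidin donor/nickel chelate acceptor beads (10 ug/mL) for 30 min.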
Six1-Eya2 inh: blocks human Six1 binding to Eya2. AlphaScreen GST-Six1/His-Eya2 binding, biochemical; stronger effect = lower value. activity change, % (concentration not given with the values). 360,000 compounds, 0.56% hits; in the data active = activity change below about -65%; inconclusive = mostly about -30% to -63%; note: % is set by controls: 0 for no effect and ±100 for the full control effect
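Six1/Eya2 binding was read as AlphaScreen signal after compounds were pinned into GST-Six1 plus His-tagged Eya2 (5X stock 250/500 nM) in pH 8.0 Tris/NaCl/TCEP buffer, beads added, then incubated 1 h, 37 C, dark.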
CtBP-E1A inh: blocks the CtBP interaction with E1A; AlphaScreen GST-E1A/His-CtBP binding, 1536-well; stronger effect = lower value; activity change, % (no concentration beside the values); 340,000 compounds, 0.49% hits; AID 651724; in the data active = activity change below about -65%; inconclusive = mostly about -30% to -63%; note: % is set by controls: 0 for no effect and ±100 for the full control effect
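AlphaScreen with 125 nM GST-E1A and 125 nM His-CtBP (5X stocks) in Tris pH 8.0, 300 mM NaCl, BSA, Tween 20, TCEP. Compounds preincubated 2 h at 37 deg C, then glutathione donor/nickel acceptor beads added for 1 h at 37 deg C in dark.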
TDP1 inh: TDP1 (human) enzyme inhibition; recombinant TDP1, AlphaScreen DNA substrate cleavage; Potency, µM (series often up to 130 µM), for the others: at the highest dose activity change, negative = inhibition, most hits filed as inhibitors; 350,000 compounds, 0.28% hits; AID 485290; note: potency is the fitted concentration of half-maximal effect; % is set by controls: 0 for no effect and ±100 for the full control effect; nearly all actives have a fitted effect of over 40% in size
Target sequence (Q9NUW8 whole entry, looked up): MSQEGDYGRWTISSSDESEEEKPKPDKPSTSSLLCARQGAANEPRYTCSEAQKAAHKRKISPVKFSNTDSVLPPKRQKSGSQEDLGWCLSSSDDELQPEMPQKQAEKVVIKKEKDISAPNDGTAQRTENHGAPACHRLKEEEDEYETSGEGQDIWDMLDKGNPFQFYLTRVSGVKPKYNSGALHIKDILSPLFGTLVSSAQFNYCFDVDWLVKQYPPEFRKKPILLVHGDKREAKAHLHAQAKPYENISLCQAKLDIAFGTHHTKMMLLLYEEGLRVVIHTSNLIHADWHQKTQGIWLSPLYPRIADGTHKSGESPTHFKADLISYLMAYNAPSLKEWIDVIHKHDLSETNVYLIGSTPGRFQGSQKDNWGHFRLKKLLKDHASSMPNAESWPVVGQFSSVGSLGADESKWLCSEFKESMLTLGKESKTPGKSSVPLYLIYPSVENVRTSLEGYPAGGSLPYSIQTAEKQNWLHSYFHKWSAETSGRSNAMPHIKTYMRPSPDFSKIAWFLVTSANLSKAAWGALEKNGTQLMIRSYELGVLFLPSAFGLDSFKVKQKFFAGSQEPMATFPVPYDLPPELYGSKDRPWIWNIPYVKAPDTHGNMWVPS
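Here, a 5' biotin and 3' phosphotyrosine-FITC DNA oligonucleotide reports Tdp1 activity: intact substrate bridges AlphaScreen beads, while cleavage leaves a 3' phosphate and drops signal. All incubations at room temperature.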
Active calls of the source: *; ? = inconclusive; . = not tested or not shown; [ ] = remark or other dose. The list is not random: actives were taken first. Their share in the collection is about 5.3%. Unless noted, calls come from the whole dose curve; as a rule, active = well fitted inhibition curve with a large enough effect; inconclusive = small, poorly fitted or top-dose-only effect; inactive = no such curve, though single readings can be large or run the other way.

SMILES	JMJD2A Tudor inh	BAZ2B inh	HP1b chromo inh	Six1-Eya2 inh	CtBP-E1A inh	TDP1 inh
O=[N+]([O-])c1cc2cccnc2c2ncccc12	79µM*	22µM*	20%	?	.	0%
O=C(O)c1cc(Cl)c2c(c1)[C@@H]1C=CC[C@@H]1[C@H](c1ccc(S(=O)(=O)N3CCOCC3)cc1)N2	79µM*	50µM*	-22%	?	-8	0%
COc1cccc(COC(=O)c2ccc(-c3nnn(Cc4cccc(OC)c4)n3)cc2)c1	36%	21%	94%	.	.	7%
Cc1ccc(NC(=O)C2CCN(S(=O)(=O)c3cc([N+](=O)[O-])ccc3Cl)CC2)nc1	45µM*	.	-17%	-12	.	-7%
C(=N\N1CCN(Cc2ccccc2)CC1)/c1cccs1	?	?	-19%	-27	-24	8%
Cn1c(-c2cccc(Br)c2)cnc1NCc1ccccc1O	20µM*	50µM*	?	-14	-23	.
COCCCNC(=O)CSc1nc2cc3c(cc2c(=O)n1CCCCCC(=O)NCc1ccc(OC)cc1)OCO3	-12%	-2%	49%	.	.	1%
O=C(O)CSc1ncnc2nc[nH]c12	-18%	-2%	34%	-1	6	-1%
C=CCC(=O)N(CC)CC1CCCN(CCc2cccc(F)c2)C1 (stereo not drawn)	4%	-3%	16%	4	9	2%
Cc1ccc(NC(=O)CN2C(=O)S/C(=C\c3ccc(-c4cccc(C(=O)O)c4C)o3)C2=O)cc1	.	25µM*	.	.	.	.
O=C(O)c1ccc2c(ccc3nn(-c4ccc(/C=C/c5ccc(-n6nc7ccc8cc(C(=O)O)ccc8c7n6)cc5[S+](=O)([O-])[O-])c([S+](=O)([O-])[O-])c4)nc32)c1	18µM*	.	?	.	.	2.5µM*
O=S(=O)(c1ccc2nc(Cl)c(Cl)nc2c1)N1CCN(S(=O)(=O)c2c(F)cccc2F)CC1	-11%	.	.	.	.	-13%
CCOC(=O)C1CCCN(C2=C(NS(=O)(=O)c3ccc(Br)cc3)C(=O)c3ccccc3C2=O)C1 (stereo not drawn)	10µM*	8.9µM*	10µM*	-71*	.	14%
CCN(CC)C(=O)Cn1c(=O)n(CC2CCC(C(=O)NC)CC2)c(=O)c2sccc21 (stereo not drawn)	1%	22%	125%	.	.	10%
CN(C(=O)c1cc2nc(-c3ccc4c(c3)OCO4)cc(C(F)(F)F)n2n1)c1ccc(OC(F)(F)F)cc1	10%	6%	55%	.	.	-1%
CC1=NN(c2cccc(F)c2)C(=O)/C1=C/c1ccc(N(C)C)cc1	-17%	-26%	-2%	12	-3	4%
CCc1ccccc1NC(=O)CNC(=O)CCc1nc2sc3c(c2c(=O)[nH]1)CCCC3	?	50µM*	-4%	-9	2	.
Cc1ccc2oc(=O)c3cnn(CC(=O)Nc4cccc(C(F)(F)F)c4)c3c2c1	-12%	-5%	24%	.	.	1%
Cc1ccc(NC(=O)Cn2c(-c3cncs3)nc3ccccc32)cc1Br	-27%	-16%	61%	.	.	9%
CCc1cccc(C)c1NC(=O)C(C)Sc1nc2c(c(=O)[nH]1)CCCC2 (stereo not drawn)	-3%	-7%	23%	.	.	6%
OC1(c2ccccc2Cl)NN=C2CCCCCN21 (stereo not drawn)	5.6µM*	-18%	-21%	3	6	-5%
Cc1cc(Cl)c(OCCCn2ccnc2)c(Br)c1	22µM*	50µM*	?	-13	0	2%
Cc1c(NC(=O)CN2CCN(c3ccc([N+](=O)[O-])cc3)CC2)c(=O)n(-c2ccccc2)n1C	-4%	-21%	24%[57 µM]	-12	-3	2%
CC(C)(C)c1cc[n+](C2=C([O-])c3ccccc3C(=O)/C2=N\S(=O)(=O)c2ccccc2)cc1	-1%	-37%	25%	8	1	4%
COCCCNC(=O)CCCN1C(=O)CCn2nc(-c3cn(C)c4ccccc34)cc21	0%	1%	27%[57 µM]	.	.	2%

Compound activity (PubChem)
